Experimental data published in PubChem BioAssay (Tox21).
Results filed as inconclusive are left out. Calls of active or inactive are those of the source. Unless noted, calls come from the whole dose curve; as a rule, active = well fitted curve in the direction sought with a large enough effect in the repeat runs; inconclusive = weak or mixed curves; inactive = no such curve, though single readings can be large; an effect the other way counts as inactive or inconclusive.

Assays:
[1] = qHTS assay to identify small molecule agonists of the RXR signaling pathway - cell viability counter screen (AID 1159529); note: nearly all actives have a fitted effect of over 50% in size
Procedure, shortened: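 CellTiter-Glo luminescence gave viability in the wells also read for beta-lactamase. Cells (RXR-alpha-UAS-bla HEK 293T, 2% charcoal-stripped FBS medium) had 5 hr plating, then 16 hr compound exposure at 37 C; tetraoctyl ammonium bromide served as positive control.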

[2] = qHTS assay to identify small molecule antagonists of the retinoid acid receptor (RAR) signaling pathway - cell viability counter screen (AID 1159551); note: nearly all actives have a fitted effect of over 35% in size
Procedure, shortened: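 Cytotoxicity counter screen: ATP content quantified by CellTiter-Glo luminescence in C3RL4 cells treated 6 hr at 37 C with compound and retinol (1 uM final). Cells plated at 1,000/well and cultured overnight before dosing.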

[3] = qHTS assay to identify small molecule antagonists of the retinoic acid receptor (RAR) signaling pathway (AID 1159552; note: nearly all actives have a fitted effect of over 50% in size)
Procedure, shortened: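 Luminescent RARE reporter read-out in C3RL4 cells: 6 hr co-treatment at 37 C of test compounds with retinol at 1 uM final. Cells plated overnight beforehand; luciferase reagent incubated 30 min at room temperature before reading.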

[4] = qHTS assay to identify small molecule agonists of the retinoic acid receptor (RAR) signaling pathway (AID 1159553); settings: C3RL4 RARE luciferase reporter, agonist, 6 h; activation: at 73.3 µM (top of the series) unless noted
Procedure, shortened: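 Luminescence was measured 30 min after luciferase reagent addition at room temperature. Before that, C3RL4 reporter cells (1,000 per well, plated overnight) were treated with compound for 6 hr at 37 C and 5% CO2.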

[5] = qHTS assay to identify small molecule antagonists of the estrogen related receptor (ERR) signaling pathway from Tox21 library - cell viability counter screen (AID 1224834); note: nearly all actives have a fitted effect of over 30% in size
Procedure, shortened: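 CellTiter-Fluor fluorescence, read after 30 min at 37 C, measures viability of ERR cells. Cells plated at 2,000/well and incubated 6 h before pin-tool compound addition, then exposed 17.5 hours at 37 C.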

[6] = molecular target: Luciferin 4-monooxygenase (Photinus pyralis) (UniProt P08659); experiment: qHTS assay to identify small molecule inhibitors of firefly luciferase (AID 1224835); note: nearly all actives have a fitted effect of over 25% in size
Procedure, shortened: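 Quantitative HTS format; KM concentrations of both substrates. Purified P. pyralis FLuc activity quantified from luminescence images.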

[7] = qHTS assay to identify small molecule agonists of the constitutive androstane receptor (CAR) signaling pathway - cell viability counter screen (AID 1224836); note: nearly all actives have a fitted effect of over 45% in size
Procedure, shortened: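 Cell viability multiplexed with the CAR agonist screen: CellTiter-Fluor fluorescence after 23 hr at 37 C. HepG2-CYP2B6-hCAR cells got compounds at 15 concentrations with PK11195 at 0.75 uM final.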

[8] = qHTS assay to identify small molecule antagonists of the constitutive androstane receptor (CAR) signaling pathway - cell viability counter screen (AID 1224837); note: nearly all actives have a fitted effect of over 45% in size
Procedure, shortened: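 Cytotoxicity counter-screen: CellTiter-Fluor fluorescence after 23 h compound exposure (15-point qHTS) in double-stable HepG2-CYP2B6-hCAR cells, with 50 nM CITCO added.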

[9] = molecular target: Nuclear receptor subfamily 1 group I member 3 (Homo sapiens) (UniProt Q14994); experiment: qHTS assay to identify small molecule antagonists of the constitutive androstane receptor (CAR) signaling pathway (AID 1224838);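 note: HepG2 cells stably expressing hCAR with CYP2B6 luciferase reporter stimulated by CITCO; nearly all actives have a fitted effect of over 40% in size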
Procedure, shortened: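 Antagonism measured as luciferase signal (ONE-Glo, 30 min, room temperature) in CAR-stimulated cells: HepG2-CYP2B6-hCAR double-stable line exposed 24 hr at 37 C to compound in a 15-point series plus 50 nM CITCO.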

[10] = molecular target: Nuclear receptor subfamily 1 group I member 3 (Homo sapiens) (UniProt Q14994); experiment: qHTS assay to identify small molecule agonists of the constitutive androstane receptor (CAR) signaling pathway (AID 1224839);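 note: HepG2 cells stably carrying human CAR and a CYP2B6 luciferase reporter; nearly all actives have a fitted effect of over 15% in size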
Procedure, shortened: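 Luminescent ONE-Glo read-out after 24 hr, 37 C exposure of double-stable HepG2-CYP2B6-hCAR reporter cells to a 15-point compound series, in the presence of 0.75 uM PK11195 (final).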

[11] = qHTS assay to identify small molecule antagonists of the estrogen related receptor signaling pathway with the pleiotropic PPARgamma coactivator (PGC) from Tox21 10K library - cell viability counter screen (AID 1224840; active = well fitted cell-killing curve with a large enough effect in the repeat runs, not every such curve was filed as active; note: nearly all actives have a fitted effect of over 40% in size)
Procedure, shortened: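 Counter-screen for cytotoxicity: after 17.5 h compound exposure at 37 C, CellTiter-Fluor reagent added to PGC/ERR cells for 30 min and fluorescence read. Cells were seeded at 2,000 per well 6 h before dosing.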

[12] = molecular target: Thyrotropin receptor (Homo sapiens) (UniProt P16473); experiment: qHTS assay to identify small molecule agonists of the thyroid stimulating hormone receptor (TSHR) signaling pathway (AID 1224843; calls by dose curve; note: nearly all actives have a fitted effect of over 45% in size)
Procedure, shortened: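 Using 15 concentrations per compound in triplicate, cAMP production was monitored in TSHR-HEK293 cells after 30 min compound incubation at RT; HTRF reagents followed, with fluorescence intensity recorded after 1 h.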

[13] = qHTS assay to identify small molecule agonists of the hypoxia (HIF-1) signaling pathway - cell viability counter screen (AID 1224844; calls by dose curve; note: nearly all actives have a fitted effect of over 50% in size)
Procedure, shortened: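 Cytotoxicity measured by CellTiter-Glo ATP luminescence in the wells also read for beta-lactamase signal. Cells were HRE-bla ME-180 (2,000/well, 0.5% dialyzed FBS), exposed to compounds for 17 h at 37C.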

[14] = qHTS assay to identify small molecule antagonists of the estrogen related receptor signaling pathway with the pleiotropic PPARgamma coactivator (PGC) from Tox21 10K library (AID 1224841; call rule not given here; note: actives are mostly falling curves and most rising ones were filed inactive; nearly all actives have a fitted effect of over 50% in size)
Procedure, shortened: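 Luminescence (One-Glo, 30 min at room temperature) after 18 h compound treatment at 37 C of PGC/ERR reporter cells plated at 2,000 cells/well and settled 6 h beforehand.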

[15] = qHTS assay to identify small molecule agonists of the estrogen related receptor signaling pathway with the pleiotropic PPARgamma coactivator (PGC) from Tox21 10K library (AID 1224842); note: nearly all actives have a fitted effect of over 15% in size
Procedure, shortened: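 PGC/ERR reporter cells (NTP line) were seeded 2,000 per well, rested 6 h at 37 C/5% CO2, then pin-dosed with compounds in DMSO for 18 h at 37 C; luciferase read by One-Glo luminescence after 30 min at room temperature.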

Measured: Potency

Chain of Nuclear receptor subfamily 1 group I member 3 (Homo sapiens) (Q14994 whole entry, looked up): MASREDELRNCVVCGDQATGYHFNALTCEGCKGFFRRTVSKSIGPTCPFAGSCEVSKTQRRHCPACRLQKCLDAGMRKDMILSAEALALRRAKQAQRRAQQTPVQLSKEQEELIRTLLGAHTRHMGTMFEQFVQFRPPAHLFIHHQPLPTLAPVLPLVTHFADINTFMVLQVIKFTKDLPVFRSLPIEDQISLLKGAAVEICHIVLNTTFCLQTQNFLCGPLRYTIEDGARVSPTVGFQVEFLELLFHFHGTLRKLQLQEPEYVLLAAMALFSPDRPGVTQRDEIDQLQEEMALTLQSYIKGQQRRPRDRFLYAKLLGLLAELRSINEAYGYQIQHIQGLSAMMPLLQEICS
Chain of Luciferin 4-monooxygenase (Photinus pyralis) (P08659 whole entry, looked up): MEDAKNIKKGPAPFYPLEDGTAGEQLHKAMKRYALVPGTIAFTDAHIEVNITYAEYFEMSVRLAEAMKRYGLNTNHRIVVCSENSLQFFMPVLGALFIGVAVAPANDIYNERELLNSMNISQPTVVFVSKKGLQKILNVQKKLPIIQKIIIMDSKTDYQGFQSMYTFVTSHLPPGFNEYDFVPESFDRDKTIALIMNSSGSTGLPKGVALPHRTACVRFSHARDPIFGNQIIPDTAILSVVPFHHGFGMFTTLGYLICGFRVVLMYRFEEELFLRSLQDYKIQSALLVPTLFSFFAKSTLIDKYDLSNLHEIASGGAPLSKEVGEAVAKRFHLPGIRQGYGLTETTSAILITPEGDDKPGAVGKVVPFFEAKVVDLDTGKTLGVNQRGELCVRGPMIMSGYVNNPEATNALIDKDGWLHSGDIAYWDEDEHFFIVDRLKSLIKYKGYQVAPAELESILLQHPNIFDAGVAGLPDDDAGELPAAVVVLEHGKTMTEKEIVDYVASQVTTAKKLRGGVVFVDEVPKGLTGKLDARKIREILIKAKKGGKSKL
Chain of Thyrotropin receptor (Homo sapiens) (P16473 whole entry, looked up): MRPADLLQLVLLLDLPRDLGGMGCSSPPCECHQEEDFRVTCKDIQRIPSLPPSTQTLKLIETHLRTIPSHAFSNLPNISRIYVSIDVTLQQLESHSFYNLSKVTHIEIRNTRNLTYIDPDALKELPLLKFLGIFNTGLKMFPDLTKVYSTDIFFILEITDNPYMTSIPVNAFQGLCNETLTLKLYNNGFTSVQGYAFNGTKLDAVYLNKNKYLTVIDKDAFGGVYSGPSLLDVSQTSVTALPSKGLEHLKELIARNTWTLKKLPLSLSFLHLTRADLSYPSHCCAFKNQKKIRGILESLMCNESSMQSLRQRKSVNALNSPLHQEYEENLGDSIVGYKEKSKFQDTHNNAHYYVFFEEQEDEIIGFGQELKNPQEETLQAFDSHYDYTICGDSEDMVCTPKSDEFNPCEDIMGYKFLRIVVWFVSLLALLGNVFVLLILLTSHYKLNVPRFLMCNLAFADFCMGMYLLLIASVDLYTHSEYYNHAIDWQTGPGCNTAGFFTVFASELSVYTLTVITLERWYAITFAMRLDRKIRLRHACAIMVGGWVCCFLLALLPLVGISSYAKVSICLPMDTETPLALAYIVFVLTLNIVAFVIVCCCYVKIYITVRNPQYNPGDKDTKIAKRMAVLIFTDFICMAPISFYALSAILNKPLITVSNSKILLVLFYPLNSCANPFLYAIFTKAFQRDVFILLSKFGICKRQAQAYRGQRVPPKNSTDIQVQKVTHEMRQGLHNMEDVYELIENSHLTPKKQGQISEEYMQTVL

CCN1C(=O)c2ccccc2C1Nc1ccc(OCCN2CCCCC2)cc1 (stereo unspecified)
inactive: [1] | [2] | [3] | [4] | [5] | [6] | [7] | [8] | [9] | [10] | [11] | [12] | [13]

CC1(C)CCC[C@]2(C)[C@H]3CCO[C@]3(C)CC[C@@H]12
inactive: [1] | [2] | [3] | [4] | [5] | [6] | [7] | [8] | [9] | [10] | [11] | [14] | [15] | [12]

Cc1cc(-n2nc3ccc(Cl)cc3n2)c(O)c(C(C)(C)C)c1
inactive: [1] | [2] | [3] | [4] | [5] | [6] | [7] | [8] | [9] | [10] | [14] | [15] | [12] | [13]

COC(=O)c1ccccc1C
inactive: [1] | [2] | [3] | [4] | [5] | [6] | [7] | [8] | [11] | [14] | [15] | [12] | [13]

CCCCCCCCCCCC(=O)OCC(C)OC(=O)CCCCC(=O)O (stereo unspecified)
inactive: [1] | [2] | [3] | [4] | [5] | [6] | [7] | [8] | [9] | [10] | [15] | [12] | [13]

C1CCC(SSC2CCCCC2)CC1
inactive: [1] | [2] | [3] | [4] | [5] | [6] | [7] | [8] | [9] | [10] | [11] | [14] | [15] | [12] | [13]

O=S(=O)(O)c1ccc(Nc2nc(Nc3ccc(/C=C/c4ccc(Nc5nc(Nc6ccc(S(=O)(=O)O)cc6)nc(N(CCO)CCO)n5)cc4S(=O)(=O)O)c(S(=O)(=O)O)c3)nc(N(CCO)CCO)n2)cc1
inactive: [1] | [2] | [3] | [4] | [5] | [6] | [7] | [8] | [11] | [14] | [15] | [12] | [13]

Cc1cccc(C(=O)O)c1O
inactive: [1] | [2] | [3] | [4] | [5] | [6] | [7] | [8] | [11] | [14] | [15] | [12] | [13]

FC(F)(F)c1cccc(Cl)c1
inactive: [1] | [2] | [3] | [4] | [5] | [6] | [7] | [8] | [9] | [10] | [11] | [12] | [13]
